For assay [1], the target named is Nucleoprotein (Lymphocytic choriomeningitis virus (strain Armstrong)) (UniProt P09992). Description: qHTS for Inhibitors of the Functional Ribonucleoprotein Complex (vRNP) of Lymphocytic Choriomeningitis Arenaviruses (LCMV): LCMV Primary Screen - GLuc reporter signal (AID 1347086; calls by dose curve; note: series mostly up to about 57 µM; % is set by controls: 0 for no effect and ±100 for the full control effect; nearly all actives have a fitted effect of over 70% in size).
Assay [2] has as its target Metallo-beta-lactamase type 2 (Klebsiella pneumoniae) (UniProt C7C422). The experiment in a line: qHTS to identify inhibitors of the New Delhi Metallo-beta-lactamase (NDM): assay validation screen against the NCATS LOPAC Collection (AID 1794843).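 Note: nitrocefin turnover by NDM-1 measured as 485 nm absorbance at plateau; series mostly up to about 38 µM; % is set by controls: 0 for no effect and ±100 for the full control effect.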 A digest of the protocol: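 NDM-1 at 2 nM final in 50 mM HEPES pH 7.0 with 1 uM ZnSO4 and 0.01% Tween20 was preincubated with library compounds in DMSO. Nitrocefin (50 uM stock) was then added, and absorbance at 485 nm was read at the kinetic plateau.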

Assay [3] deals with Zika virus NS2B-NS3 protease. Description: Primary screen GU AMC qHTS for Zika virus inhibitors (AID 1347154).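 Note: 0% = no-inhibitor control and -100% = no-enzyme control; nearly all actives have a fitted effect of over 70% in size.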 A digest of the protocol:
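Fluorogenic AMC-substrate cleavage by noncovalent NS2B-NS3 protease complex (25 nM, pH 8.0 Tris buffer with Tween 20) followed for 15 minutes at room temperature (~20% conversion). Percent inhibition from ex340/em450 signal change, fitted by 4-parameter Hill equation.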

Assay [4] addresses Cytochrome P450 3A4 (Homo sapiens) (UniProt P08684). The experiment in a line: qHTS Assay for Inhibitors and Substrates of Cytochrome P450 3A4 (AID 884). Note: potency is the fitted concentration of half-maximal effect; nearly all actives have a fitted effect of over 50% in size. In outline: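 Luminescent readout of luciferin produced by CYP3A4 (20 nM) dealkylation of Luciferin-PPXE, 25 uM (its KM). NADPH-driven reaction ran 60 min at RT after 10 min compound preincubation; data scaled to 57 uM ketoconazole as 100% inhibition.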

Assay [5] shares this target. Description: qHTS Assay for Activators of Cytochrome P450 3A4 (AID 885). Note: nearly all actives have a fitted effect of over 65% in size. A digest of the protocol:
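CYP3A4 activity: Luciferin-PPXE O-dealkylation, 25uM substrate, 200mM KPO4, RT throughout. Read-out is luciferase luminescence; higher values reflect activation.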
For orientation: In qHTS, concentration-response curves come from the screen itself.

Assay [6] is described as follows: Confirmation and Secondary Assay for Modulators of Hemoglobin Beta Chain Splicing at IVS2 654 locus (AID 910).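 Note: HeLa cells stably carrying EGFP split by mutant beta-globin IVS2-654 intron; per-well total GFP intensity by laser scanning cytometry after 2-day treatment; % of control where 0% means no effect.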 In outline: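 Readout: per-well total peak green fluorescence (488 nm ex, 500–520 nm em) from objects 5–250 µm, reflecting correct splicing of an EGFP-654 reporter. Compounds were applied for 2 days at 37 °C to overnight-plated HeLa EGFP-654 cells; controls were DMSO and 500 nM IVS2-654 PNA.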

A short description of assay [7]: Confirmation and Secondary Assay for Modulators of Hemoglobin Beta Chain Splicing at IVS2 705 locus (AID 930).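 Note: HeLa cells stably expressing the EGFP-705 splicing reporter; series mostly up to about 46 µM; % of control where 0% means no effect.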 In outline:
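Restored EGFP fluorescence after 2-day compound exposure reports splicing correction in IVS2-705 EGFP reporter HeLa cells; positive control was 500 nM splice-blocking PNA oligo. Signal measured as well total peak GFP intensity (488 nm excitation).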

Assay [8] addresses Ubiquitin carboxyl-terminal hydrolase 1 (Homo sapiens) (UniProt O94782). Description: Inhibitors of USP1/UAF1: Pilot qHTS (AID 504865). Note: potency is the fitted concentration of half-maximal effect; nearly all actives have a fitted effect of over 35% in size. In outline: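 USP1/UAF1 complex at 1 nM preincubated 15 min at room temperature with compound, then Ub-Rho substrate added at 150 nM final. Fluorescence (480/540 nm) read kinetically in 50 mM HEPES pH 7.8, 0.5 mM EDTA, 1 mM TCEP, 0.1 mg/ml BSA, 0.01% Tween-20.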

The target in another assay is Furin (Homo sapiens) (UniProt P09958). Description: Furin counterscreen qHTS for Zika virus inhibitors (AID 1347149).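 Note: purified recombinant full-length human furin enzyme at 5 nM; fluorescence gain from furin cutting a BOC-RVRR-AMC peptide substrate over 15 min; top concentration of the series differs between compounds; plate controls were no-inhibitor control for no effect and no-enzyme control for full effect; nearly all actives have a fitted effect of over 70% in size.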 A digest of the protocol: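 Counterscreen measures cleavage of 2 microM BOC-RVRR-AMC, below its ~15 microM Km, by 5 nM full-length human furin at pH 7.0 after a 15-min compound preincubation. Inhibition derives from the 15-min fluorescence increase at 37C.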
Sequence of Furin (Homo sapiens) (P09958 whole entry, looked up): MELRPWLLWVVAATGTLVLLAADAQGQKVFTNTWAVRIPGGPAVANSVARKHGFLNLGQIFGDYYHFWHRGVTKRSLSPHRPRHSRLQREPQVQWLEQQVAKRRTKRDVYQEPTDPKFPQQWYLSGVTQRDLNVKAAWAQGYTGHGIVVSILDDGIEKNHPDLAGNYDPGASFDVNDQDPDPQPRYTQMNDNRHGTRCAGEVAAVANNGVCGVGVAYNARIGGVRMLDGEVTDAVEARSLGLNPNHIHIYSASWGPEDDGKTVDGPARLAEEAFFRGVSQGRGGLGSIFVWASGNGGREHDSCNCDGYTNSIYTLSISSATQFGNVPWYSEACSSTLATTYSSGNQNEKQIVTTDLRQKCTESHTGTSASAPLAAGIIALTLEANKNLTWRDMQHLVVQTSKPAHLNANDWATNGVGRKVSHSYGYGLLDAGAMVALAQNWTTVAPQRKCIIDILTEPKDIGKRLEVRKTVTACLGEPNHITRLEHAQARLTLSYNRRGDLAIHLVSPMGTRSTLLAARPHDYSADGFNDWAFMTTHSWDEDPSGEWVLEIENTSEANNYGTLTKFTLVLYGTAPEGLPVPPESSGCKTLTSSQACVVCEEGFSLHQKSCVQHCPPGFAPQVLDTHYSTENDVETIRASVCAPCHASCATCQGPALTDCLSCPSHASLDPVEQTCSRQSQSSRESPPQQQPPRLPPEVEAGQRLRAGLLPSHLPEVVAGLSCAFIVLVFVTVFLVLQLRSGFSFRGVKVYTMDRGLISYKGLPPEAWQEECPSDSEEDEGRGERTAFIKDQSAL

For assay [9], the system named is Zika virus NS2B-NS3 protease (unlinked complex). The experiment in a line: Confirmatory screen GU AMC qHTS for Zika virus inhibitors (AID 1347153).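 For Potency: enzyme at 25 nM with substrate at 10 µM below its Km of 18.3 µM; potency is the fitted concentration of half-maximal effect.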 Note: nearly all actives have a fitted effect of over 70% in size. A digest of the protocol:
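Noncovalent NS2B hydrophilic domain/NS3 protease complex (25 nM) in 10 mM Tris-HCl pH 8.0, 0.01% Tween 20 was preincubated 15 min at room temperature with compounds. Then 10 µM AMC substrate (Km 18.3 µM) was added; fluorescence was read over 15 min and fitted to a 4-parameter Hill equation.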

A short description of assay [10]: Confirmatory screen NINDS Rhodamine qHTS for Zika virus inhibitors (AID 1347161). Note: potency is the fitted concentration of half-maximal effect; nearly all actives have a fitted effect of over 60% in size. A digest of the protocol: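 Kinetic fluorescence (Ex 480 nm, Em 540 nm) over 15 min with 1.5 microM Rhodamine110 peptide and 25 nM linked protease.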
Assay [11] has as its system Zika virus NS2B-NS3 protease (linked). Description: 384 well plate NINDS AMC confirmatory qHTS for Zika virus inhibitors (AID 1347163). Note: potency is the fitted concentration of half-maximal effect; nearly all actives have a fitted effect of over 50% in size. Particulars: Recombinant NS2B-NS3 protease, Ac-VKTGKR-AMC fluorescence. A digest of the protocol:
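Enzyme (5, 30 or 60 nM final) first met test compounds for ~15 min. The AMC-tagged peptide Ac-VKTGKR-AMC followed at 30 microM. Fluorescence was then recorded at 25 min and scaled against no-enzyme and no-inhibitor wells.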

The nature of assay [12]: Vero cells viability qHTS for Zika virus inhibitors (AID 1347167). Note: % is set by controls: 0 for no effect and ±100 for the full control effect. In outline: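 Luminescent ATP readout (CellTiter Glo) after 30 min at 37 degrees C gives viability; cells in DMEM + 4% FBS were treated 24 to 48 hours with compound, following overnight attachment.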
The nature of assay [13]: Tertiary RLuc qRT-PCR qHTS assay for Zika virus inhibitors (AID 1347169). For activity change, negative = inhibition: top concentration of the series differs between compounds; % is set by controls: 0 for no effect and ±100 for the full control effect. Note: nearly all actives have a fitted effect of over 55% in size. Note: potency is the fitted concentration of half-maximal effect. A digest of the protocol: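 Vero cells (1,000/well) infected with recombinant ZIKV-RLuc (Cambodian) at MOI 1-2 after compound addition, 48-72 hrs at 37 degrees C. Live-cell Renilla luciferase substrate added; luminescence read after 1-1.5 hrs.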
A general note: Quantitative PCR measures a nucleic acid by following its amplification.

Assay [14] has as its target Rap guanine nucleotide exchange factor 3 (Homo sapiens) (UniProt O95398). The experiment in a line: Confirmatory qHTS for antagonist of cAMP-regulated guanine nucleotide exchange factor 3 (EPAC1) (AID 1645880). Note: potency is the fitted concentration of half-maximal effect; nearly all actives have a fitted effect of over 55% in size. A digest of the protocol: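 Released BODIPY-GDP fluoresces less than Rap1-bound BODIPY-GDP; the signal is followed at 480/540 nm at 5-min intervals over 30 min, after 5 min at room temperature. Reactions contain 100 nM EPAC1, 250 nM RAP1B-BODIPY-GDP and 50 uM GDP; results are normalized to ATA and DMSO.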

For assay [15] the target is unchanged. Description: Confirmatory qHTS for agonist of cAMP-regulated guanine nucleotide exchange factor 3 (EPAC1) (AID 1645881).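 Note: EPAC1 catalysed release of BODIPY-GDP from Rap1B seen as fluorescence loss; 100% = effect of cAMP agonist control; nearly all actives have a fitted effect of over 75% in size.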
Assay [16] addresses Rap guanine nucleotide exchange factor 4 (Homo sapiens) (UniProt Q8WZA2). The experiment in a line: Confirmatory qHTS for agonist of cAMP-regulated guanine nucleotide exchange factor 4 (EPAC2) (AID 1645884).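 Note: nucleotide exchange releases bodipy-GDP from Rap1 and this lowers its fluorescence; % is set by controls: 0 for no effect and ±100 for the full control effect; nearly all actives have a fitted effect of over 65% in size.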
The target is the same in assay [17]. Description: Confirmatory qHTS for antagonist of cAMP-regulated guanine nucleotide exchange factor 4 (EPAC2) (AID 1645885). Note: % is set by controls: 0 for no effect and ±100 for the full control effect; nearly all actives have a fitted effect of over 25% in size.
Assay [18] relates to Zika virus NS2B-NS3 protease (unlinked). The experiment in a line: Optimization of GU AMC qHTS for Zika virus inhibitors: Unlinked NS2B-NS3 protease assay (AID 1347151).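 Note: series mostly up to about 52 µM; 0% = no-inhibitor control and -100% = no-enzyme control; nearly all actives have a fitted effect of over 80% in size.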 In outline: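 Noncovalent NS2B hydrophilic domain–NS3 protease complex (25 nM final) in 10 mM Tris-HCl pH 8.0, 0.01% Tween 20; AMC substrate, room temperature 15 min (~20% conversion); fluorescence change normalized, 4-parameter Hill fit.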

For assay [19], the target named is Cytochrome P450 1A2 (Homo sapiens) (UniProt P05177). Description: p450-cyp1a2 (AID 410; calls by dose curve; note: potency is the fitted concentration of half-maximal effect). A digest of the protocol: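 Read-out is luminescence from luciferin produced by CYP1A2 demethylation of Luciferin-ME (100uM, at Km). Detection reagent stopped the 60 min NADPH-dependent reaction; signals were normalized to 57 uM furafylline.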
The target of assay [20] is Glucocorticoid receptor (Homo sapiens) (UniProt P04150). The experiment in a line: GR-GFP Redistribution (AID 450;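 active = compounds whose dose series gives a full or clear partial fitted curve of increased nuclear translocation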; note: potency is the fitted concentration of half-maximal effect). To be noted: U2OS GR-GFP nuclear translocation, laser cytometry, 2 h.
Sequence of Glucocorticoid receptor (Homo sapiens) (P04150 whole entry, looked up, the tested form may be a part): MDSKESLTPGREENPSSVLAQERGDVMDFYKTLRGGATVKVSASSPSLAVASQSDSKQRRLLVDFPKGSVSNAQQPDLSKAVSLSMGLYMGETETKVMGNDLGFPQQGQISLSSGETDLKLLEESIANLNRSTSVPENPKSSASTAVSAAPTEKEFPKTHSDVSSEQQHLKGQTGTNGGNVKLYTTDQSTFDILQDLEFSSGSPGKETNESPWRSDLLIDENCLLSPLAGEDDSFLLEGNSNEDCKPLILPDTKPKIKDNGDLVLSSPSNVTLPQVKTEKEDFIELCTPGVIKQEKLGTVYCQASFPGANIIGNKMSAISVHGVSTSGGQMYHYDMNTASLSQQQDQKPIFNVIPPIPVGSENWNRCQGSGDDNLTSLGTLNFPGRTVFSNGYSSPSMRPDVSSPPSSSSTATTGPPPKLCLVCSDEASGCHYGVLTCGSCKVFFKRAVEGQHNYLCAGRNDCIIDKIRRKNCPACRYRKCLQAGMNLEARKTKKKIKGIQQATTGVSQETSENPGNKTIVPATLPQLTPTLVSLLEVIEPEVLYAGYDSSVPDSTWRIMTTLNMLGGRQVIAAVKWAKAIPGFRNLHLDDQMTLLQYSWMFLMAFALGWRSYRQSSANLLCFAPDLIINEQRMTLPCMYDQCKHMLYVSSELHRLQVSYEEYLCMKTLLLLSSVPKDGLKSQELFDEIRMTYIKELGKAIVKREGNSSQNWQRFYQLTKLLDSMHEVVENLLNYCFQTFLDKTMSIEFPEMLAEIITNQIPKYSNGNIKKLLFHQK
The target is the same in assay [21]. Description: GR-EFC Redistribution (AID 451; calls by dose curve; note: potency is the fitted concentration of half-maximal effect). To be noted: CHO-K1 GR-EFC translocation, beta-gal luminescence, 2 h. A digest of the protocol: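 Translocation of GR-ED fusion to nuclear EA restores b-gal, read by luminescence after 1 h room-temperature detection. Engineered CHO-K1 biosensor cells, 1,000/well, exposed 2 h at 37 C to titrations up to 46 uM final.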

The target of assay [22] is 3',5'-cyclic-AMP phosphodiesterase 4B (Homo sapiens) (UniProt Q07343). Description: qHTS Assay for Inhibitors of PDE-IV (AID 607; active = well fitted activation curve with a large enough effect in the main read-out, with a control signal flat, not every such curve was filed as active; note: % of control where 0% means no effect). In outline:
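ACTOne HEK293 cells carry a modified cAMP-gated CNG channel and express endogenous PDE4; plated 1000 cells/well, compounds up to 22.9 uM final. Membrane-potential dye fluorescence (ex 535/em 590) was read; parental cells received 10 uM forskolin + 100 uM RO 20-1724.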

The target of assay [23] is DNA dC->dU-editing enzyme APOBEC-3G (Homo sapiens) (UniProt Q9HC16). Description: qHTS for inhibitors of Vif-A3G interactions: Validation (AID 588379). Note: 0% is about no effect. In outline: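 Yellow fluorescence (Ex 488, Em 500-530) of Vif-coexpressing HeLa A3G-eYFP cells, scanned by Acumen cytometer, reports blocked A3G degradation. Cells plated at 700/well overnight at 37 deg C before compound addition, then a further overnight compound incubation at 37 deg C.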

Assay [24] has as its system Zika virus NS2B-NS3 protease (linked construct). Description: 384 well plate NINDS Rhodamine confirmatory qHTS for Zika virus inhibitors (AID 1347164).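 Note: fluorescence from protease cleavage of Ac-LKRR-rhodamine 110 substrate; top concentration of the series differs between compounds; plate controls were no-inhibitor control for no effect and no-enzyme control for full effect; nearly all actives have a fitted effect of over 65% in size.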 In outline: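 Linked NS2B-NS3 protease (final 5, 30 or 60 nM) preincubated ~15 minutes with compounds, then 10 microM Ac-LKRR-Rhodamine 110 added. Fluorescence (485/538 nm) read after 25 minutes at room temperature, normalized to no-enzyme and no-inhibitor controls.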

A short description of assay [25]: Primary qHTS for small molecule stabilizers of the endoplasmic reticulum resident proteome: Secreted ER Calcium Modulated Protein (SERCaMP) assay (AID 1508630). Note: % is set by controls: 0 for no effect and ±100 for the full control effect. In outline:
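The SH-SY5Y reporter protocol was run at 3 concentrations up to 38.3 uM (primary) or 11 concentrations (follow-up): 16 h compound, 100 nM thapsigargin for 4 h, then extracellular luciferase luminescence.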

Six molecules from PubChem BioAssay (NCATS) can be followed below.

Unmarked numbers belong to inactive results. Results filed as inconclusive are left out. The source made the active and inactive calls. Unless noted, calls come from the whole dose curve; as a rule, active = well fitted curve in the direction sought with a large enough effect; inconclusive = small, poorly fitted or top-dose-only effect, or another doubt; inactive = no such curve, though single readings can be large; an effect the other way counts as inactive or inconclusive.

Sequence of Rap guanine nucleotide exchange factor 3 (Homo sapiens) (O95398 whole entry, looked up): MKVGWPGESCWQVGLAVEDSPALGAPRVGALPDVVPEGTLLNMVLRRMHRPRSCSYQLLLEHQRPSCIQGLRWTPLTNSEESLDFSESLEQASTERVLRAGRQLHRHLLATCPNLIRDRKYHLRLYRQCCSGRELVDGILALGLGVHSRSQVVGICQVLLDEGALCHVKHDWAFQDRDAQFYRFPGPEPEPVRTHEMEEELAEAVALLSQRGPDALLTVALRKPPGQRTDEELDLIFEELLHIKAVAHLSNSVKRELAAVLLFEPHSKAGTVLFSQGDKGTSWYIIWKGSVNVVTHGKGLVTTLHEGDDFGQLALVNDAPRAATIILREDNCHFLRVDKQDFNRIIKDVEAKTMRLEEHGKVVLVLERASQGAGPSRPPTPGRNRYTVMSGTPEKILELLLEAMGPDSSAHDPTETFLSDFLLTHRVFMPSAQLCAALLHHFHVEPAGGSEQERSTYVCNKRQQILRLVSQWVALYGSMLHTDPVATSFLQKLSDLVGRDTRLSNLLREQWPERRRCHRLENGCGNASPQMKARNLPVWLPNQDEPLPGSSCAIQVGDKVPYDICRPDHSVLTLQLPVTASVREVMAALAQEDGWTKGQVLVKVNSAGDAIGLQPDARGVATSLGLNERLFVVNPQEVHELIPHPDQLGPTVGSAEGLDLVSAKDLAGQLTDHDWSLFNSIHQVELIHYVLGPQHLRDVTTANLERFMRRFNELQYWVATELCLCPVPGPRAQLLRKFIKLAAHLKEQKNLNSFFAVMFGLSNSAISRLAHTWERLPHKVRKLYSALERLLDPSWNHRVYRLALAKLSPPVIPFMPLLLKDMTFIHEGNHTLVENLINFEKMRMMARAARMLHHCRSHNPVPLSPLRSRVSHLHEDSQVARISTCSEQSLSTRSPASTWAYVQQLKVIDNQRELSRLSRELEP
Sequence of Cytochrome P450 3A4 (Homo sapiens) (P08684 whole entry, looked up): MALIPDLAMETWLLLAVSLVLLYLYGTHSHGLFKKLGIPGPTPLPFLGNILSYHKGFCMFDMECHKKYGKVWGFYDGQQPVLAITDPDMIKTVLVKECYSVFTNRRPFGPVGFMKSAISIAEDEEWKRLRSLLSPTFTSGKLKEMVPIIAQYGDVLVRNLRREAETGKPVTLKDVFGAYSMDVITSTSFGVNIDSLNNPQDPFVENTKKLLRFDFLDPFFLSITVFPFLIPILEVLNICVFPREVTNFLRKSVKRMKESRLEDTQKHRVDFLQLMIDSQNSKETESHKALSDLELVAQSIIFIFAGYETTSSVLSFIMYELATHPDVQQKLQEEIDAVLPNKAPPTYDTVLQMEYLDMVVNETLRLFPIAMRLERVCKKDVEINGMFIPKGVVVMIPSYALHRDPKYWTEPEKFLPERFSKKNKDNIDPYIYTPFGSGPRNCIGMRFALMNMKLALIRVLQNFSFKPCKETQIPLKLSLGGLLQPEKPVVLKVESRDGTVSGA
Sequence of Rap guanine nucleotide exchange factor 4 (Homo sapiens) (Q8WZA2 whole entry, looked up): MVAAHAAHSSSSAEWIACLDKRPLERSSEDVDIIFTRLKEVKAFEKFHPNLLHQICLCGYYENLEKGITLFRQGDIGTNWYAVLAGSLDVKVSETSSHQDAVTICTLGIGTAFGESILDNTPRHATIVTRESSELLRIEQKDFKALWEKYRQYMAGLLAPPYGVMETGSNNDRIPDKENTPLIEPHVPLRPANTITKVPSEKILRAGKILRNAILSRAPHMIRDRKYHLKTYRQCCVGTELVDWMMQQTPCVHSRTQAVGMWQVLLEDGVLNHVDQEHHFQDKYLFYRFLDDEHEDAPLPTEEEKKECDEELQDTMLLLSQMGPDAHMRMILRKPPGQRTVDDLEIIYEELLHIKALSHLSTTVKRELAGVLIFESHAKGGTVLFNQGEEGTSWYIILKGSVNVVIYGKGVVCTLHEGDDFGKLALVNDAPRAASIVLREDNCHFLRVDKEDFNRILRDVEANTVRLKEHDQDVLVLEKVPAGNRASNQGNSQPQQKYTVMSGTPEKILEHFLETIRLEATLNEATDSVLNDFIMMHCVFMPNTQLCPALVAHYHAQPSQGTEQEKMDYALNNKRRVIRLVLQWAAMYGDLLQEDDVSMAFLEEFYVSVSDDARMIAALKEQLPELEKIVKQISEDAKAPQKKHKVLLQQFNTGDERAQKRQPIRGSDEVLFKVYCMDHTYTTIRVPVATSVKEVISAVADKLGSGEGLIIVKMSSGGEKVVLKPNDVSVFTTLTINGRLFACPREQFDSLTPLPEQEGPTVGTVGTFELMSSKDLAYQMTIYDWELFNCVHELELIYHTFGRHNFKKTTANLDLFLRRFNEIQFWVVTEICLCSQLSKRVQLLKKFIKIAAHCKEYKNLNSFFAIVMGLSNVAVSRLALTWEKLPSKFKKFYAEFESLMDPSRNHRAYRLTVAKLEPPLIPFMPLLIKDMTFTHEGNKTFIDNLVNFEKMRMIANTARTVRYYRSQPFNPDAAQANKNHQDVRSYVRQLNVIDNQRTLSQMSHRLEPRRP
Sequence of 3',5'-cyclic-AMP phosphodiesterase 4B (Homo sapiens) (Q07343 whole entry, looked up): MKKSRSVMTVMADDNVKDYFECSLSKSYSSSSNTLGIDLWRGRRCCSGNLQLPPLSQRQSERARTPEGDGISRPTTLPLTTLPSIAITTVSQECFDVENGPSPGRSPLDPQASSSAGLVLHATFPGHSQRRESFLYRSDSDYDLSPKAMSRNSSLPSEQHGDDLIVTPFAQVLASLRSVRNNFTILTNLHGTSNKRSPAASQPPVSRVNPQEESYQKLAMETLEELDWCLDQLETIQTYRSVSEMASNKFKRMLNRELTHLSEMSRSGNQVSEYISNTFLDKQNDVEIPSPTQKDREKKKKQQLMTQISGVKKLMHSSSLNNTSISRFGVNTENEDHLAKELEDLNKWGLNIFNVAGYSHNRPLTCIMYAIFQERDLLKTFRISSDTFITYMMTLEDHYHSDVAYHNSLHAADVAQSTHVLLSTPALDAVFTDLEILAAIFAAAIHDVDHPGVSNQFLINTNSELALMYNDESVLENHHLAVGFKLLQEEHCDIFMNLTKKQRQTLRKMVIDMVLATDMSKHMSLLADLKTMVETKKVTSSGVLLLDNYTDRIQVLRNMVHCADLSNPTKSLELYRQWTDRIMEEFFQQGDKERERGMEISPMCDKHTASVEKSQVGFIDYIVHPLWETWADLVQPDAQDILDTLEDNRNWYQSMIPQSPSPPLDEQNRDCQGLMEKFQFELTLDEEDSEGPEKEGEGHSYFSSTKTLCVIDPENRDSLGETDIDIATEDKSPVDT
Sequence of Metallo-beta-lactamase type 2 (Klebsiella pneumoniae) (C7C422 whole entry, looked up): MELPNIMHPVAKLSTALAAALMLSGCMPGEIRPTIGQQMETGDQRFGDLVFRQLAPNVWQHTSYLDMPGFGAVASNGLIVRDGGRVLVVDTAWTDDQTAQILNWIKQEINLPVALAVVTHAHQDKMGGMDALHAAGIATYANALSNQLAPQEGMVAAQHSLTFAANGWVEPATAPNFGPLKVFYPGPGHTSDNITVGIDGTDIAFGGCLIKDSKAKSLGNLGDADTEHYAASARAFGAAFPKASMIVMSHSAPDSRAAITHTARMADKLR

`C/C=C/CC(C)C(O)C1C(=O)NC(CC)C(=O)N(C)CC(=O)N(C)C(CC(C)C)C(=O)NC(C(C)C)C(=O)N(C)C(CC(C)C)C(=O)NC(C)C(=O)NC(C)C(=O)N(C)C(CC(C)C)C(=O)N(C)C(CC(C)C)C(=O)N(C)C(C(C)C)C(=O)N1C` (stereo not given): the Potency result in assay [1] is “inactive”. Besides, the molecule was classed as inactive in assay [2].

Consider `COc1ccc2c(CCN)c[nH]c2c1`, for which the Potency entry in [3] was “inactive”.

As for `CC(C)=CCCC1(C)C=Cc2c(O)c3c(c(CC=C(C)C)c2O1)OC12C(=CC4CC1C(C)(C)OC2(C/C=C(/C)C(=O)O)C4O)C3=O` (stereo not given), the Potency in assay [4] is 20 µM (active); in assay [8] it was 35.5 µM (active); in assay [9], 17.1 µM (active); in [10] it was 2.78 µM (active); in [11], 126 µM (active); in assay [13] it was 5.87 µM (active). The Potency in assay [14] is 28 µM (active). Besides, the Potency result (in assay [5]; in assay [6]; with Furin (Homo sapiens); in assay [12]; in assay [17]) was “inactive” in each case. Also, the outcome in [7], in assay [15] and in assay [16] was inactive.

With `CC1OC(O[C@H]2C[C@@H](O)[C@]3(CO)[C@H]4[C@H](O)C[C@]5(C)[C@@H](C6=CC(=O)OC6)CC[C@]5(O)[C@@H]4CC[C@]3(O)C2)C(O)C(O)C1O` (stereo not given in full), the Potency entry (with Furin (Homo sapiens); in assay [12]) was “inactive” each time. For the same molecule, the outcome in [18] was inactive. Besides, the Potency in assay [13] was 0.147 µM (active).

As for `CCCCCCCCCCCCCCCCOC[C@@H](COP(=O)([O-])OCC[N+](C)(C)C)OC(C)=O`, in [3], the activity change, negative = inhibition is 5.71% [at 6.83 µM].

In the case of `Ic1cncc(OC[C@@H]2CCN2)c1`, the Potency in assay [19] was 0.398 µM (active); in assay [20], more than 46 µM; in [21], more than 46 µM; in assay [10], 34.9 µM (active). In addition, the Potency result (in assay [22]; in assay [23]; with Furin (Homo sapiens); in assay [9]; in assay [24]; in [12]) was “inactive” throughout. The Potency result in assay [13] and in assay [25] was “inactive” in each case.
